The panel holds about 83,000 compounds, 20% with a hit somewhere; the sample as a whole holds those more often.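 Method: cells in 96-well plates; compound added at one concentration; 48 h incubation; percent growth measured; values under 10 scored active.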 The source made the active and inactive calls.

The test system of the assay is SF-268 CNS. The assay can be described thus: NCI-60 one-dose screen, 48 h (100 = growth as untreated, 0 = no growth, -100 = all killed). Conditions: 10 µM.
`O=S(=O)(NCCCNc1nccc(-c2c(-c3ccc(F)cc3)nc3sccn23)n1)c1ccc2ccccc2c1`: the growth was 40.3% (inactive).

As to `O=C(Nc1cccc(-n2cc(-c3ccncc3)c(-c3ccc(O)c(Cl)c3)n2)c1)c1ccc(Cl)c(Cl)c1`, the growth is 74.1% (inactive).

With `Cc1ccc(C)c(C(O)(c2cc(C)ccc2C)C2(O)CCCCC2)c1`, the growth is 94.2% (inactive).

On to `O=C(/C=C/c1cc2ccccc2[nH]c1=O)c1ccc2c(c1)OCO2`, for which the growth was 93.6% (inactive).

For `O=C(Nc1cccc(-n2cc(-c3ccncc3)c(-c3ccc(O)c(Cl)c3)n2)c1)Nc1ccc(Cl)c(Cl)c1`, the growth was 10.9% (inactive).

Consider `O=C(Nc1ccc(OS(=O)(=O)c2ccccc2)cc1)C12CC3CC(CC(C3)C1)C2`, for which the growth is 78.6% (inactive).

`COc1ccc(-c2nn(-c3cccc(NC(=O)Nc4ccc(Cl)c(C(F)(F)F)c4)c3)cc2-c2ccncc2)cc1Cl`: the growth was 31% (inactive).

`COc1ccc(-c2nn(-c3cccc(NC(=O)c4ccc(Cl)c(Cl)c4)c3)cc2-c2ccncc2)cc1Cl`: the growth was 89.8% (inactive).

Consider `CCOC(=O)CCC(NC(=O)c1ccc(N)cc1)C(=O)OCC` (centres undefined), for which the growth is 99.7% (inactive).

For `O=C(Nc1ccccc1)Nc1cccc(-n2cc(-c3ccncc3)c(-c3ccc(O)c(Cl)c3)n2)c1`, the growth is 71.7% (inactive).

Turning to `O=S(=O)(NCCNc1nccc(-c2c(-c3ccc(F)cc3)nc3sccn23)n1)c1ccc2ccccc2c1`, the growth was 68.3% (inactive).

Regarding `O=C(Nc1cccc(-n2cc(-c3ccncc3)c(-c3ccc(O)c(Cl)c3)n2)c1)c1cc(C(F)(F)F)cc(C(F)(F)F)c1`, the growth was 76.8% (inactive).

Regarding `O=C(N/N=C/c1cc2ccccc2c2ccccc12)c1cc(O)c(O)c(O)c1`, the growth was 46.7% (inactive).

Take `COc1ccc(-c2nn(-c3cccc(NC(=O)c4cc(C(F)(F)F)cc(C(F)(F)F)c4)c3)cc2-c2ccncc2)cc1Cl`: the growth is 72.6% (inactive).

As to `O=S(=O)(NCCCNc1nccc(-c2c(-c3ccc(F)cc3)nc3sccn23)n1)c1ccc(F)cc1`, the growth was 45.4% (inactive).

`COc1ccc(-c2nn(-c3cccc(NC(=O)c4ccc(N5CCOCC5)c(C(F)(F)F)c4)c3)cc2-c2ccncc2)cc1Cl`: the growth was 70.7% (inactive).

As to `CCCCCCN1CCN(Cc2ccc(N(CC)CC)cc2)C(=O)C1=O`, the growth was 42.5% (inactive).

With `COc1ccc(Oc2nc(NC3CCCC3)nc(Sc3ccc(OC)cc3)n2)cc1`, the growth is 55.6% (inactive).

For the molecule `COc1ccc(-c2nn(-c3cccc(NC(=O)Nc4cccc(C(F)(F)F)c4)c3)cc2-c2ccncc2)cc1Cl`, the growth is 23.5% (inactive).

In the case of `COc1ccc(-c2nn(-c3cccc(NC(=O)Nc4ccccc4)c3)cc2-c2ccncc2)cc1Cl`, the growth is 27.9% (inactive).

Regarding `CCOC(=O)c1ccoc1`, the growth is 108% (inactive).

`COc1ccc(/C=C/C(C)=N/OCC(=O)O)cc1`: the growth is 107% (inactive).

As to `CN(C)Cc1cn(-c2ncc(-c3ccc(C(F)(F)F)cc3)c(NC3CCCCCC3)n2)nn1`, the growth is 88.5% (inactive).

On to `COc1cccc(C(=O)Nc2ccc(CN3CCc4nc5cc(OC)c(OC)cc5cc43)cc2)c1`, for which the growth is 47% (inactive).

For `O=[N+]([O-])c1cccc(-c2ncc(-c3ccc(Cl)cc3Cl)[nH]2)c1`, the growth was 54.4% (inactive).

Take `CCN(CC)CCSCCN(CC)CC`: the growth is 106% (inactive).

For the molecule `COc1ccc([N+](=O)[O-])c(C(=O)O)c1`, the growth was 102% (inactive).

On to `CNc1ncc(-c2ccc(C(F)(F)F)cc2)c(NC2CCCCCC2)n1`, for which the growth is 99.7% (inactive).

In the case of `CN(C)c1ccc(/C=C/C=N/NC(=O)c2cc(O)c(O)c(O)c2)cc1`, the growth is 94.6% (inactive).

In the case of `O=C(Nc1cccc(-n2cc(-c3ccncc3)c(-c3ccc(O)c(Cl)c3)n2)c1)c1ccc(N2CCOCC2)c(C(F)(F)F)c1`, the growth was 63.2% (inactive).

As for `Cc1ccc(CC#N)cc1C`, the growth is 86.2% (inactive).

`O=c1oc2cc(OS(=O)(=O)c3ccccc3)ccc2c2c1CCCCC2`: the growth was 76.8% (inactive).

For `CCOC(=O)C(NC(=O)C(Cl)Cl)C(O)c1ccccc1` (centres undefined), the growth was 99.3% (inactive).

For the molecule `C/C(N)=C(\C#N)C(=O)c1ccccc1`, the growth is 110% (inactive).

For the molecule `Nc1ncnc2[nH]c(=O)[nH]c12`, the growth was 89% (inactive).

With `COc1ccc(-c2nn(-c3cccc(NC(=O)c4cccc(C(F)(F)F)c4)c3)cc2-c2ccncc2)cc1Cl`, the growth was 37.5% (inactive).

As for `O=C1CC[C@@H]2CCCC[C@@H]2C1`, the growth was 113% (inactive).

As for `Cc1ccc(S(=O)(=O)OCCN(CCOS(=O)(=O)c2ccc(C)cc2)c2c[nH]c(=O)[nH]c2=O)cc1`, the growth was 108% (inactive).

In the case of `FC(F)(F)c1ccc(-c2cnc(-n3cc(COCCN4CCCCC4)nn3)nc2NC2CCCCCC2)cc1`, the growth is 33.2% (inactive).

These data come from PubChem BioAssay (NCI).
